Experimental data from PubChem BioAssay (NCATS).
Inconclusive results are not listed. Activity calls are given as the source filed them. Calls come from the whole dose curve; as a rule, active = well fitted inhibition curve with a large enough effect; inconclusive = small, poorly fitted or top-dose-only effect; inactive = no such curve, though single readings can be large or run the other way.

Test: Primary qHTS for small molecule stabilizers of the endoplasmic reticulum resident proteome: Secreted ER Calcium Modulated Protein (SERCaMP) assay (AID 1508630)
Settings: SH-SY5Y GLuc-SERCaMP (Gaussia luciferase released on ER calcium loss) secretion, thapsigargin, luminescence; series mostly up to 38.4 µM; activity change, negative = inhibition: at the top concentration
Text: Assay Provider: Brandon K. Harvey Ph.D.
National Institute on Drug Abuse, National Institutes of Health, Baltimore, MD
Endoplasmic reticulum (ER) dysregulation is associated with human pathologies including neurodegenerative, cardiovascular, muscular, and diabetic conditions. Maintenance of ER calcium is critical for functions of the ER and its depletion can lead to loss of ER resident proteins, in a process termed exodosis. Therapeutic compounds capable of attenuating the redistribution of ER proteins under pathological conditions may slow or stop disease progression. To identify such compounds, we performed a quantitative high-throughput screen (qHTS) using the SERCaMP assay, which monitors secretion of ER resident proteins triggered by calcium depletion.
SERCaMP was initially developed as a reporter of ER calcium homeostasis using a Gaussia luciferase with a modified signal peptide and carboxy-terminus (GLuc-SERCaMP), modifications that confer secretion of the reporter in response to ER calcium depletion (Henderson et al., 2014). The assay was used to screen 9,501 compounds, including a collection of drugs approved by the FDA (US), EMA (EU), NHI (Japan), and HC (Canada) regulatory agencies (Huang et al., 2011). Since the SERCaMP reporter reflects the exodosis phenomenon (Trychta et al., 2018a), compounds identified in the screen have the potential to prevent exodosis by different mechanisms such as stabilizing ER calcium or augmenting ERS retrieval.
1. Henderson, M.J., Wires, E.S., Trychta, K.A., Richie, C.T., and Harvey, B.K. (2014). SERCaMP: a carboxy-terminal protein modification that enables monitoring of ER calcium homeostasis. Mol Biol Cell 25, 2828-2839.
2. Huang, R., Southall, N., Wang, Y., Yasgar, A., Shinn, P., Jadhav, A., Nguyen, D.T., and Austin, C.P. (2011). The NCGC pharmaceutical collection: a comprehensive resource of clinically approved drugs enabling repurposing and chemical genomics. Sci Transl Med 3, 80ps16.
3. Trychta, K.A., Back, S., Henderson, M.J., and Harvey, B.K. (2018a). KDEL Receptors Are Differentially Regulated to Maintain the ER Proteome under Calcium Deficiency. Cell Rep 25, 1829-1840 e1826.
SEQUENCE No. (1, 2, 3, etc.); […] (e.g., Cells, Incubation, Reagent, etc.); VALUE and DESCRIPTION.
1; Reagent; 5 uL; 1000 SH-SY5Y cells per wells
3; Compound; 23 nL; Control inhibitor / compound library
5; Reagent; 100 nM; Thapsigargin
7; Reagent; 1 uL; 0.5x coelenterazine
8; Detection; Luminescence; ViewLux imaging system
NOTES (numbers refer to sequence above)
1; SH-SY5Y human neuroblastoma cells stably expressing GLuc-SERCaMP (SH-SY5Y-GLuc-ASARTDL) cells were seeded in 1,536 well white tissue culture treated plates (Corning, Cat# 7464) in DMEM-high glucose-sodium pyruvate (ThermoFisher Scientific, Cat #10569) supplemented with 10% bovine growth serum (Hyclone), 10 U/ml penicillin (Gibco), 10 ug/ml streptomycin (Gibco), and 20 mM HEPES.
2; Assay plates were incubated for 5 hour at 37C in a humidified incubator containing 5% CO2.
3; qHTS libraries (23 nl, final concentrations of 1.53 uM, 7.67 uM, 38.3 uM) or controls (neutral control: DMSO, positive control: dantrolene) were added using a Kalypsis pin-tool Robotic System equipped with 1536 pinheads.
4; Cells were then incubated for 16 hours at 37C, 5% CO2.
5; Thapsigargin was added at 100 nM to deplete ER calcium stores.
6; Cells were incubated for 4 hour (37 °C, 5% CO2)
7; Gaussia luciferase in the medium was measured by adding 1 ul of 0.5x coelenterazine (final concentration 0.07x) prepared in Gaussia Luciferase Glow Assay Buffer (Pierce), without addition of the Cell Lysis Buffer Reagent.
8; Luminescence was measured using a ViewLux […] CCD imaging system (Perkin Elmer) equipped with clear filters. […] The same controls were also used for the calculation of the Z' factor, a measure of assay quality control, as previously described (Zhang et al., 1999). […]
% is set by controls: 0 for no effect and ±100 for the full control effect.

SMILES	activity change, negative = inhibition	Potency
CCO[C@@H]1O[C@H](C(COCc2ccccc2)OCc2ccccc2)[C@H](OCc2ccccc2)[C@H]1O (stereo not given in full)	-25.6% (inactive)	
N=C(N)N1CCc2ccccc2C1	-7.52% [at 3.88 µM] (inactive)	
CC(=O)OC[C@H]1O[C@@H](n2ncc(=O)[nH]c2=O)[C@H](OC(C)=O)[C@@H]1OC(C)=O	101% (inactive)	
C[N+]1(C)CCC(=C(c2ccccc2)c2ccccc2)CC1		inactive
CCCCC(CC)CN1CN(CC(CC)CCCC)CC(C)(N)C1 (stereo not given)	-7.42% (inactive)	
CCCCCCCCCCCCSCCOCCO	-3.29% (inactive)	
CC(=O)O[C@]1(C(C)=O)CC[C@H]2[C@@H]3C=C(C)C4=CC(=O)CC[C@]4(C)[C@H]3CC[C@@]21C	20.1% (inactive)	
C#C[C@]1(O)CC[C@H]2[C@@H]3CCC4=CC(=O)CC[C@@H]4[C@H]3CC[C@@]21CC	13.4% (inactive)	
Cc1cc(-c2ccccc2)nnc1NCCN1CCOCC1	-14.1% (inactive)	
CCCCC(CC)COC(=O)c1ccc(N(C)C)cc1 (stereo not given)	-3.9% (inactive)	
CCOc1ccc(NC(C)=O)cc1	-7.04% (inactive)	
COc1cc(O)c(C(=O)c2ccccc2)cc1S(=O)(=O)O	-19.2% (inactive)	
CC(C)(C)NC[C@H](O)COc1nsnc1N1CCOCC1		inactive
O=S(=O)(O)c1ccc(O)cc1	-28.1% (inactive)	
CCN(CC)CCNC(=O)COc1ccc(OC)cc1	-28.4% (inactive)	
CN(C)CCOC(c1ccc(Cl)cc1)c1ccccn1 (stereo not given)	-21.3% (inactive)	
CN(C)C(=O)Nc1ccc(Cl)c(Cl)c1	-35.6% (inactive)	
Cl/C(=C\n1cncn1)c1ccc(Cl)cc1Cl		inactive
CCCN(CCc1cccs1)[C@H]1CCc2c(O)cccc2C1	-10.4% (inactive)	
COC(=O)C(c1ccccc1Cl)N1CCc2sccc2C1 (stereo not given)		inactive

SMILES	activity change, negative = inhibition	Potency
O=C(O)CCNC(=O)c1ccccc1	-16.9% (inactive)	
C[C@@]12C(=O)OC(=O)[C@]1(C)C1CCC2O1	153% (inactive)	
O=c1[nH]c(=O)n([C@H]2C[C@H](O)[C@@H](CO)O2)cc1F	31.6% (inactive)	
C/C=C/C=N/NC(=O)c1ccncc1	4.65% (inactive)	
O=C(N/N=C/c1ccc([N+](=O)[O-])o1)c1ccc(O)cc1	32.2% (inactive)	
NC(N)=NCc1cccc(I)c1	-29.5% (inactive)	
CCCCOC(=O)CC(CC(=O)OCCCC)(OC(C)=O)C(=O)OCCCC	12% (inactive)	
Cc1c(-c2ccccc2)oc2c(C(=O)OCCN3CCCCC3)cccc2c1=O	64% (inactive)	
O=C(CN1CCN(Cc2ccc3c(c2)OCO3)CC1)N1c2ccccc2Sc2ccccc21	-24.1% (inactive)	
OC[C@H]1O[C@@H](Oc2ccc(O)cc2)[C@H](O)[C@@H](O)[C@@H]1O	-24.1% (inactive)	
O=C(O)C(Cc1cc(I)c(O)c(I)c1)c1ccccc1 (stereo not given)	-12.2% (inactive)	
CC[C@H](c1ccc(O)cc1)[C@@H](CC)c1ccc(O)cc1	-9.76% (inactive)	
O=C(NCCc1c[nH]c2ccccc12)c1cccnc1	-24.2% (inactive)	
CCCCN1C[C@H](O)[C@@H](O)[C@H](O)[C@H]1CO	5.17% (inactive)	
CCc1ccc(C(=O)C(C)CN2CCCCC2)cc1 (stereo not given)	37.7% (inactive)	
Nc1nc(Cl)nc2c1ncn2[C@@H]1O[C@H](CO)[C@@H](O)[C@@H]1F	129% (inactive)	
Cc1cc(CC(=O)O)c(C)n1-c1ccc(Cl)cc1	1.18% (inactive)	
Cc1nc(-c2ccc(Cl)cc2)oc1COC(C)(C)C(=O)O	-22.7% (inactive)	
NS(=O)(=O)c1ccc(Cl)c(S(N)(=O)=O)c1	-3.13% (inactive)	
CC(=O)NCCCCCC(=O)O	2.86% (inactive)	
